# Source: PubChem BioAssay
# TLR4 MyD88 comp: TLR4-MyD88 interaction inhibition in cells | O00206+Q99836 | HeLa CL3-4 TLR4/MyD88 BLA complementation, FRET ratio | inhibition, % at 8.4 µM | 200,000 compounds, 0.18% hits; in the data active = inhibition above about 25%
# NOD2 RIPK2 PPI: NOD2-RIPK2 protein interaction inhibition. O43353. CHO BLA complementation NOD2-RIPK2, CCF4 ratio. inhibition, % at 4.98 µM. 360,000 compounds, 0.38% hits; in the data active = inhibition above about 21%
# TLR9-MyD88 inh: blocks human TLR9 binding to MyD88 | inhibition, % at 4.98 µM | 340,000 compounds, 0.21% hits | CHO BLA complementation TLR9-MyD88, CCF4 FRET ratio;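 active = inhibition above the mean over all tested compounds plus 3 SD, cut at about 21% in these data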
# rCAG RNA binder: molecules binding r(CAG) RNA repeats; r(CAG) RNA repeat, TO-PRO-1 dye displacement fluorescence; inhibition, % at 3 µM; 370,000 compounds, 1.3% hits;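 active = inhibition above the plate cutoff, the mean of all test compounds on that plate plus 3 SD, cut at about 35% in these data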;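 also: higher means more dye released from RNA so lower well fluorescence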
# PRMT1 inh: inhibitors of human PRMT1; Q99873; recombinant PRMT1, activity-based probe fluorescence polarization; inhibition, % at 2.79 µM; 370,000 compounds, 1.3% hits;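 active = inhibition above about 21% made by adding two undisclosed values, limit read from the data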
# ABHD5-PLIN5 inh: blocks binding of human ABHD5 to perilipin-5. Q00G26+Q8WTS1. Split G. princeps luciferase complementation, luminescence, 4 h. inhibition, % at 4 µM. 360,000 compounds, 0.78% hits. AID 602281;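 active = inhibition above the mean inhibition across every tested compound plus 3 SD, cut at about 22% in these data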
# Target sequence (Q00G26 whole entry, looked up): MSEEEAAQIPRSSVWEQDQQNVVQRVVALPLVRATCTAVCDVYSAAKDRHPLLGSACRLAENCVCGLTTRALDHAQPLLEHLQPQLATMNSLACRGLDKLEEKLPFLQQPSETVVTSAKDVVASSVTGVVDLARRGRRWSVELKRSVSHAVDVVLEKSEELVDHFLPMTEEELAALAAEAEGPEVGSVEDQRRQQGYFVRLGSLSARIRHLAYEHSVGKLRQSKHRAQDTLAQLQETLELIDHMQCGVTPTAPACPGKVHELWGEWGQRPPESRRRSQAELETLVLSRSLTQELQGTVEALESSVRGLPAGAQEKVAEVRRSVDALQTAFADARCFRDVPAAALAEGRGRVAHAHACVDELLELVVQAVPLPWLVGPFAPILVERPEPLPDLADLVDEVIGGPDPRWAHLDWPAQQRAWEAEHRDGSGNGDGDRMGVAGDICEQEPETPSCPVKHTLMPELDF
# Target sequence (Q8WTS1 whole entry, looked up): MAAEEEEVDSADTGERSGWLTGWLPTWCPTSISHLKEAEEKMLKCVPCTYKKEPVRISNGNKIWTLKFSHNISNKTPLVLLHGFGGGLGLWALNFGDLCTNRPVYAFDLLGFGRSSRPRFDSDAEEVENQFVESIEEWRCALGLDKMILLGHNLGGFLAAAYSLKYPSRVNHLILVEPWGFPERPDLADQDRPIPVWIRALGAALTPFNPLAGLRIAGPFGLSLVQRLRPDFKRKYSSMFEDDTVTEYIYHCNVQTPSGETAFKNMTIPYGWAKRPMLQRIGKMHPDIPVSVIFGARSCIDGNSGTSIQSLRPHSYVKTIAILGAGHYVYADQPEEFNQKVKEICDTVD
# ABHD5 PLIN5 conf: confirmation of human ABHD5-PLIN5 interaction inhibitors | inhibition, % at 4 µM | 2,200 compounds, 67% hits | biochemical ABHD5-PLIN5 interaction, luminescence | shares compounds with ABHD5-PLIN5 inh; in the data active = inhibition above about 23%
# HNF4 counter: active in HNF4 split-luciferase counter-screen for ABHD5-PLIN5 inhibitors; HNF4 dimerization, luminescence, biochemical; 2,200 compounds, 77% hits; inhibition, % at 4 µM; AID 651674; shares compounds with ABHD5-PLIN5 inh;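 active = mean inhibition across replicate wells exceeding the computed hit threshold, cut at about 13% in these data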;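 also: light from luciferase halves that rejoin when HNF4 fusion proteins dimerize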
# A number is an active result; . = inactive; / = no result given. In the library only some 3.3% were active in any assay of this set; here they are far more common.
SMILES,TLR4 MyD88 comp,NOD2 RIPK2 PPI,TLR9-MyD88 inh,rCAG RNA binder,PRMT1 inh,ABHD5-PLIN5 inh,ABHD5 PLIN5 conf,HNF4 counter
CC(=O)Nc1ccc(NC(=O)C(C)Oc2ccc(Cl)cc2Cl)cc1 (configuration not stated),.,.,.,.,.,.,/,/
CC(=O)C(=Cc1ccc(-c2ccccc2)cc1)C(=O)c1ccccc1,/,.,/,.,.,95,98,96
COc1ccccc1/C=C/C=N/n1c(-c2ccc(F)cc2)n[nH]c1=S,/,.,/,.,.,52,.,.
COC(=O)[C@@H]1[C@H](O[Si](C)(C)C(C)(C)C)C2OC2C[C@H]1S(=O)(=O)c1ccccc1 (some centres not stated),/,/,/,/,.,/,/,/
CC(C)C(NS(=O)(=O)c1ccccc1)C(=O)OCc1cc([N+](=O)[O-])cc2c1OCOC2 (configuration not stated),.,.,.,.,.,45,.,.
CCN(CC)c1ccc2cc(-c3nnc(-c4ccccc4)o3)c(=O)oc2c1,.,.,.,.,.,.,/,/
CCCOc1ccc(/C=N/Nc2cccc([N+](=O)[O-])c2)c(O)c1,.,.,.,.,.,.,/,/
CCc1ccc2[nH]c(=O)c(CN(CCN(CC)CC)C(=S)NCc3ccco3)cc2c1,.,.,.,.,.,.,/,/
Cc1ccc(S(=O)(=O)N2CCN(C(=O)C(C)Cn3cncn3)CC2)cc1 (configuration not stated),/,.,.,.,.,.,/,/
O=C(/C=C/c1cccnc1)c1ccc(O)cc1,/,.,.,.,.,29,49,48
O=C(CSc1nc(-c2ccc(F)cc2)nc2c1Cc1ccccc1O2)Nc1cccc(C(=O)O)c1,.,.,.,.,.,.,/,/
CC1(C)Cc2c(C#N)c(NC3CCCCC3)nc(-c3ccco3)c2CO1,.,.,.,/,/,34,33,41
Cc1cc(C(=O)NCCC(C)C)c2ccccc2n1,/,.,.,.,.,.,/,/
Cn1c(-c2ccccc2)c(C(=O)CCl)c2ccccc21,.,.,.,.,.,24,37,22
COc1cccc(C2=NNC(=NCc3ccccc3)SC2)c1,.,.,.,.,.,.,/,/
COc1ccccc1-c1cc(C(=O)NC2CCN(C)CC2)c2ccc(Cl)c(C)c2n1,/,.,.,.,.,32,.,.
CCC1CCCCN1CCCNC(=O)c1ccc2c(c1)N(Cc1ccc(F)cc1)C(=O)c1ccccc1S2=O (configuration not stated),/,.,.,.,.,25.4,.,.
CC(Sc1nnc(Cc2cccs2)n1C)C(=O)Nc1ccc(C(N)=O)cc1 (configuration not stated),/,.,.,.,.,.,/,/
Cc1ccc(C(C)C)c(OCC(=O)Nc2ccc(N3CCOCC3)cc2N2CCOCC2)c1,/,.,.,.,.,.,/,/
CN(CC(=O)N1CCc2[nH]c3ccc(F)cc3c2C1)CC1OCCO1,.,/,/,.,.,/,/,/
OC(CNCC(c1ccc(Cl)cc1Cl)c1c[nH]c2ccccc12)c1ccccc1 (configuration not stated),.,.,.,.,.,.,/,/
Cn1cnc([N+](=O)[O-])c1S(=O)(=O)Oc1ccccc1,/,.,.,.,.,62,75,95
C[N+](C)(C)CCC(=O)N1C/C(=C/c2ccccc2)C(=O)/C(=C\c2ccccc2)C1,/,.,.,.,.,92.2,100.5,100.5
CCc1ccc(OCC(=O)N2CCN(c3ccccn3)CC2)c(Br)c1,/,.,.,.,.,.,/,/
COc1cc(/C=C/[N+](=O)[O-])ccc1OC(=O)c1cc2ccccc2oc1=O,/,.,.,.,.,28,78,97
SMILES,TLR4 MyD88 comp,NOD2 RIPK2 PPI,TLR9-MyD88 inh,rCAG RNA binder,PRMT1 inh,ABHD5-PLIN5 inh,ABHD5 PLIN5 conf,HNF4 counter
COc1ccc(CC(N)c2csc(Nc3nccc(C(F)(F)F)n3)n2)cc1 (configuration not stated),/,.,/,.,.,.,/,/
O=C(Cc1ccccc1F)NNC(=O)c1ccncc1,/,.,.,.,.,.,/,/
CCSC1=NC(C)(C)C=C(/C=C/c2ccc(Cl)cc2Cl)N1,.,.,.,.,.,26,32,33
O=C(OCCCN1CCC2(CCCCC2)C1=O)c1ccccc1,/,/,/,.,.,/,/,/
CN(C)CCOc1ccc(-c2c(-c3ccsc3)sc3ccccc23)cc1,/,.,.,.,.,29,.,.
Cc1c(CN2CCC(CO)(Cc3cccc(C(F)(F)F)c3)CC2)c2ccccc2n1C,.,.,.,.,.,27.7,.,.
O=C(/C=C/c1ccncc1)c1ccc2c(c1)OCCO2,.,.,.,.,.,60,78,74
Cc1ccc(Cl)c(NC(=O)COC(=O)CNS(=O)(=O)/C=C/c2ccccc2)c1Cl,.,.,.,.,.,44,.,.
Nc1c(C(=O)N2CCCCC2)sc2nc3c(cc12)CCCC3,/,.,.,.,.,.,/,/
Cc1ccc(NC(=O)c2cnccn2)c(Br)c1,/,.,.,.,.,100.4,.,.
O=S(=O)(NCCSc1ccccc1)c1ccc(F)cc1,.,.,.,.,.,.,/,/
CC(C)(C)OC(=O)NCCc1nnc(S(=O)(=O)Cc2ccc(Cl)cc2Cl)o1,.,.,.,.,.,25.7,39.1,73.6
CCN(CC)CCOc1ccc(/C(=C(\Cl)c2ccccc2)c2ccccc2)cc1,/,.,.,.,.,49,76,29
Cc1ccc([C@H]2C(C(=O)O)=CC[C@@H](c3cccc(Cl)c3)N2S(=O)(=O)c2ccc(C)cc2)cc1,/,.,.,.,.,.,/,/
Cc1ccc(S(=O)(=O)N2CCCCC2)cc1NC(=O)Cn1cnnn1,/,.,.,.,.,.,/,/
CC1C/C(=C/c2ccncc2)C(=O)/C(=C/c2ccncc2)C1 (configuration not stated),.,.,.,.,.,96.0,103.3,105.6
O=C1NCCN1c1ncc([N+](=O)[O-])s1,/,.,.,.,.,.,/,/
O=C(/C=C/c1cccnc1)c1cccc(O)c1,/,.,.,.,.,63,81,90
Cc1ccc(SC2=C(Sc3ccc(C)cc3)C(=O)c3ccccc3C2=O)cc1,/,.,.,.,.,25,63,12
Cc1cc(F)cc(-c2cc(C(=O)NCc3ccco3)[nH]n2)c1,/,.,/,.,.,.,/,/
CCN1CCN(Cc2c(O)ccc3c2O/C(=C\C=C\c2ccccc2)C3=O)CC1,.,.,.,.,22,34,23,19
O=C(COc1cccc(F)c1)Nc1nc(-c2cccnc2)cs1,/,.,.,.,.,.,/,/
